Seven compounds from ChEMBL document CHEMBL2218924, “A broad activity screen in support of a chemogenomic map for kinase signalling research and drug discovery” (Biochem J, 2013) can be followed below.

Assay [1] concerns the target T1, CDK3/cyclin E (Homo sapiens) (UniProt P24864+O96020+Q00526). Particulars: at 1 µM.
Assay [2] concerns the target T1, CDK3/cyclin E (Homo sapiens). Particulars: at 10 µM.
Assay [3] addresses T2, Cyclin-dependent kinase 5/CDK5 activator 1 (Homo sapiens) (UniProt Q00535+Q15078). As to conditions: at 1 µM.
The target of assay [4] is T2, Cyclin-dependent kinase 5/CDK5 activator 1 (Homo sapiens). As to conditions: at 10 µM.
Target sequence in this assay (Q00535 whole entry): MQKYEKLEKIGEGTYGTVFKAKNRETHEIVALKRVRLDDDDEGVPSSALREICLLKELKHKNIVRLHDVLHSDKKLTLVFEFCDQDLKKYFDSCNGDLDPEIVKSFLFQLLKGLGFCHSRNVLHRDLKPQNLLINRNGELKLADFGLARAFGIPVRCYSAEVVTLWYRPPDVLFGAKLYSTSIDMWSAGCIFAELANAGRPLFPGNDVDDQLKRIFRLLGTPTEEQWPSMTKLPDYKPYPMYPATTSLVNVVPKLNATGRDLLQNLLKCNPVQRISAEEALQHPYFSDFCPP
Target sequence in this assay (Q15078 99-307 partner limits assumed): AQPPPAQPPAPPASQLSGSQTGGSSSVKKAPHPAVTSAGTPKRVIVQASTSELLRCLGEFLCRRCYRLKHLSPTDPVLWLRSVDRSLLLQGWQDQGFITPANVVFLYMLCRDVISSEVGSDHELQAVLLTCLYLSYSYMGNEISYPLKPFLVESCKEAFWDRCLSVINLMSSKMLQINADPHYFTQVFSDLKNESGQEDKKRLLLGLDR
Assay [5] shares this target. As to conditions: at 1 µM. The source holds these as a separate data set.
Assay [6] shares this target. As to conditions: at 10 µM. The source holds these as a separate data set.
For assay [7], the target named is T3, CDK6/cyclin D3 (Homo sapiens) (UniProt P30281+Q00534). Particulars: at 1 µM.
Assay [8] has as its target T3, CDK6/cyclin D3 (Homo sapiens). As to conditions: at 10 µM.
The target of assay [9] is T4, Cyclin-dependent kinase 7/ cyclin H (Homo sapiens) (UniProt P51946+P50613). As to conditions: at 1 µM.
The target in assay [10] is T4, Cyclin-dependent kinase 7/ cyclin H (Homo sapiens). Particulars: at 10 µM.
Assay [11] concerns the target T5, CDK9/cyclin T1 (Homo sapiens) (UniProt O60563+P50750). Particulars: at 1 µM.
The target in assay [12] is T5, CDK9/cyclin T1 (Homo sapiens). Particulars: at 10 µM.
Assay [13] deals with T6, Serine/threonine-protein kinase Chk1 (Homo sapiens) (UniProt O14757).
T6 sequence (whole entry): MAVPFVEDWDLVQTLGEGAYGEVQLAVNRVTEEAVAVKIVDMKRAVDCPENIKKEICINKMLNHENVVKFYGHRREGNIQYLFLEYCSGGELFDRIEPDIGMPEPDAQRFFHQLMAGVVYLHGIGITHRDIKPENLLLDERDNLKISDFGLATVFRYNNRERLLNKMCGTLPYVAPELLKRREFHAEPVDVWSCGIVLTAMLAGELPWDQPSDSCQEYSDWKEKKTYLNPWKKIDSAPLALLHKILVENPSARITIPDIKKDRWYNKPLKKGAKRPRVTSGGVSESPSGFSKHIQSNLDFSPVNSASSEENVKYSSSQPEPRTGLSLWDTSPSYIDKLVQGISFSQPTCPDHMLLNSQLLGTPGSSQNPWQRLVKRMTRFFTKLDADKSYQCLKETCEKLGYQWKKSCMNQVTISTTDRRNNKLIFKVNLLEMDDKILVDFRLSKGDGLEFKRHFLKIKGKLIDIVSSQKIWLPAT
As to conditions: at 1 µM.

The target in assay [14] is T6, Serine/threonine-protein kinase Chk1 (Homo sapiens). As to conditions: at 10 µM.
Assay [15] concerns the target Serine/threonine-protein kinase Chk2 (Homo sapiens) (UniProt O96017). Particulars: at 1 µM.
Assay [16] has the same target. Particulars: at 10 µM.
Assay [17] has as its target Casein kinase I isoform gamma-1 (Homo sapiens) (UniProt Q9HCP0). Particulars: at 1 µM.
Assay [18] shares this target. As to conditions: at 10 µM.
The target in assay [19] is Casein kinase I isoform delta (Homo sapiens) (UniProt P48730). Particulars: at 1 µM.
Sequence of Casein kinase I isoform delta (Homo sapiens) (P48730 whole entry, looked up, canonical isoform): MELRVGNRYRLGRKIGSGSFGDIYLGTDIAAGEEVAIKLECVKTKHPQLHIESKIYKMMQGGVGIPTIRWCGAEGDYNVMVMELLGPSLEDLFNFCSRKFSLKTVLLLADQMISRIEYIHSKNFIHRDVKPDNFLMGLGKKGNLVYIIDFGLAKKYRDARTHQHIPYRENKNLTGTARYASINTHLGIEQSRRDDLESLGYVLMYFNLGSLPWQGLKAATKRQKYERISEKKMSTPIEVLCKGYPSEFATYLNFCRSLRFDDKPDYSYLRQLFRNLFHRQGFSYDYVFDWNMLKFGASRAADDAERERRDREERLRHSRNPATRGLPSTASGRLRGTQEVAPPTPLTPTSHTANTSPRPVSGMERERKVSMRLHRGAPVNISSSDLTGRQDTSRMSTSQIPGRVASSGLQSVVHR
Assay [20] shares this target. Particulars: at 10 µM.

Sequence of Casein kinase I isoform gamma-1 (Homo sapiens) (Q9HCP0 whole entry, looked up, canonical isoform): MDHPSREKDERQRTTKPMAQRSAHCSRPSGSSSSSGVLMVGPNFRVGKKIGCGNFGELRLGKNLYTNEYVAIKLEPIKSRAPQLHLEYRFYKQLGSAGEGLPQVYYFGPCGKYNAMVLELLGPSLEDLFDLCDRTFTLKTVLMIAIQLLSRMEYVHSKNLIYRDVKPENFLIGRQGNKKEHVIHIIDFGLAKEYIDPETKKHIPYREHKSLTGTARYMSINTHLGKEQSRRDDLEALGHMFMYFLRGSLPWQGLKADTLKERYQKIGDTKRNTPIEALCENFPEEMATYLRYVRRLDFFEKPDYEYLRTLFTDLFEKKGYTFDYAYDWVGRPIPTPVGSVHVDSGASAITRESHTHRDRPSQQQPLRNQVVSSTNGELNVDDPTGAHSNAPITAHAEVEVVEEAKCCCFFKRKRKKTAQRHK
T1 sequence (O96020 whole entry, looked up): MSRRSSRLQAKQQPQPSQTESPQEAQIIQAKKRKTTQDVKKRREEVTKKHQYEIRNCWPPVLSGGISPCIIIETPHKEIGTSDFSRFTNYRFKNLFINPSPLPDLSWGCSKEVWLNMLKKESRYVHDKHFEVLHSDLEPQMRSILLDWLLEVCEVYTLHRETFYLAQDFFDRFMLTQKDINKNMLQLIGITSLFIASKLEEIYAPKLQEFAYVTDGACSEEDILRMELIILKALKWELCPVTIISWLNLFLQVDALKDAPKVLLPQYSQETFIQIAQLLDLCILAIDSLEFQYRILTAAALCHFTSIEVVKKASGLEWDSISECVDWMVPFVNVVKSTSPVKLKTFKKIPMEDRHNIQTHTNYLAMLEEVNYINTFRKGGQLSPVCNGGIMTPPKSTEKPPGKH
T1 sequence (P24864 whole entry, looked up): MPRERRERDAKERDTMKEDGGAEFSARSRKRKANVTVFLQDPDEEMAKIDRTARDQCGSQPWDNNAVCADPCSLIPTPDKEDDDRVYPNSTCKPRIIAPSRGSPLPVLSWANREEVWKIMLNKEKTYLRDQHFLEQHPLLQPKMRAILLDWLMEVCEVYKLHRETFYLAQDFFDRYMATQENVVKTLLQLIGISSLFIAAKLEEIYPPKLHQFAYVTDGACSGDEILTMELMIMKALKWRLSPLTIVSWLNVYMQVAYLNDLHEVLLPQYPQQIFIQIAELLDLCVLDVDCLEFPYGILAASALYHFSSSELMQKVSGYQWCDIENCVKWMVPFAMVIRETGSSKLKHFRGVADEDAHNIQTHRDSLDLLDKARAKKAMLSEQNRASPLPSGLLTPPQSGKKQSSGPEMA
T1 sequence (Q00526 whole entry, looked up): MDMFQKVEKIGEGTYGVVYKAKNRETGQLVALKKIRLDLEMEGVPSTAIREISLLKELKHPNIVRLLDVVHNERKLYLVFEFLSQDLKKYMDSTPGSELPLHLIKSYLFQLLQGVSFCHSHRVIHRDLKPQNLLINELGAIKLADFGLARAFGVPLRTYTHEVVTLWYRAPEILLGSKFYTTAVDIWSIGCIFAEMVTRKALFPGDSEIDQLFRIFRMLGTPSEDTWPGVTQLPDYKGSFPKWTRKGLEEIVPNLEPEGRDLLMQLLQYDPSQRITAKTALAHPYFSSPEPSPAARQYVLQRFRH
Sequence of Serine/threonine-protein kinase Chk2 (Homo sapiens) (O96017 whole entry): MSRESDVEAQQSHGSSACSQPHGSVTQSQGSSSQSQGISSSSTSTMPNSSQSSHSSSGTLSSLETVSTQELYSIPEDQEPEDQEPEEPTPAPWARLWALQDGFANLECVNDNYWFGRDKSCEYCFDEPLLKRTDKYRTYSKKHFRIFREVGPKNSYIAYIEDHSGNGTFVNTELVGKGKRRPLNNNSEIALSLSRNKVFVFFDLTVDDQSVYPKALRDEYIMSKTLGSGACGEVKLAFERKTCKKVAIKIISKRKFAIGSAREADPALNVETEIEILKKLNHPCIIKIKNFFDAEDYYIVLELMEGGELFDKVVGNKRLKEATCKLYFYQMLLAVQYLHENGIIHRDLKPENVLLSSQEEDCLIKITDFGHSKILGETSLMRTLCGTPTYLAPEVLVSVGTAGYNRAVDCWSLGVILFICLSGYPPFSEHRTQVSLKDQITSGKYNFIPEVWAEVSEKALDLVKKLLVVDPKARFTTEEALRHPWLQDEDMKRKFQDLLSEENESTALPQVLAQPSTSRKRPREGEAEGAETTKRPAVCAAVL

For the compound `O=C1c2ccccc2-[n+]2ccc3c([nH]c4ccccc43)c21`, the residual activity was 87% in assay [1]; 81% in assay [2]; 72% in [3]; 82% in [4]; 108% in [5]; 82% in assay [6]. For the same compound, the residual activity turned out to be 87% in assay [7]; 82% in assay [8]; 99% in assay [9]; 83% in assay [10]; 86% in assay [11]; 92% in assay [12]. The residual activity in assay [13] is 94%; in assay [14], 87%; in assay [15] it was 77%; in [16] it was 75%; in assay [17], 98%; in assay [18] it was 81%. The residual activity in assay [19] stood at 79%; in [20], 77%.
With `COc1ccc(C(=O)Nc2sc3c(c2C(N)=O)CCCC3)cc1OC`, the residual activity was determined as 101% in [1]; 92% in assay [2]; 101% in assay [3]; 108% in assay [4]; 85% in assay [5]; 88% in [6]. The residual activity in assay [7] was determined as 94%; in assay [8], 94%; in [9] it was 71%; in assay [10], 114%; in [11], 96%; in assay [12], 97%. Further, the residual activity in [13] is 81%; in [14], 104%; in assay [15], 77%; in [16], 98%; in assay [17], 84%; in [18], 103%. The residual activity in assay [19] turned out to be 89%; in [20], 96%.
As for `COc1cc2ncnc(Nc3ccc(Oc4ccccc4)cc3)c2cc1OC`, the residual activity was found to be 94% in assay [1]; 91% in [2]; 108% in assay [3]; 92% in [4]; 98% in assay [5]; 109% in assay [6]. Also, the residual activity in assay [7] was 101%; in [8], 92%; in assay [9], 98%; in assay [10], 100%; in assay [11] it was 99%; in assay [12], 93%. In addition, the residual activity was 76% in assay [13]; 88% in [14]; 24% in [15]; 8% in [16]; 93% in assay [17]; 89% in [18]. The residual activity in assay [19] was determined as 83%; in [20] it was 101%.
With `Nc1cccc(-c2cc3c(Oc4cccc(O)c4)ncnc3[nH]2)c1`, the residual activity is 82% in assay [1]; 34% in [2]; 53% in assay [3]; 12% in assay [4]; 72% in assay [5]; 14% in [6]. Besides, the residual activity amounted to 101% in assay [7]; 64% in assay [8]; 101% in assay [9]; 67% in assay [10]; 31% in [11]; 5% in assay [12]. In addition, the residual activity in [13] came out at 45%; in assay [14], 11%; in assay [15], 54%; in assay [16] it was 12%; in [17], 86%; in [18], 49%. The residual activity stood at 86% in assay [19] and 44% in [20].
Regarding `O=Nc1c(-c2c(O)[nH]c3ccccc23)[nH]c2ccccc12`, the residual activity stood at 5% in assay [1]; 0% in assay [2]; 3% in assay [3]; 2% in assay [4]; 5% in [5]; 1% in assay [6]. The residual activity in [7] was 16%; in assay [8] it was 5%; in assay [9], 42%; in assay [10], 16%; in assay [11], 26%; in assay [12], 11%. For the same compound, the residual activity worked out at 65% in assay [13]; 30% in [14]; 13% in [15]; 2% in assay [16]; 57% in assay [17]; 19% in [18]. The residual activity in [19] stood at 14%; in assay [20], 4%.
Turning to `Nc1ccc2ncnc(NCCc3ccc(Oc4ccccc4)cc3)c2c1`, the residual activity was 107% in assay [1]; 90% in [2]; 99% in assay [3]; 85% in [4]; 123% in assay [5]; 98% in assay [6]. For the same compound, the residual activity stood at 114% in [7]; 96% in assay [8]; 98% in [9]; 85% in assay [10]; 94% in [11]; 107% in assay [12]. The residual activity in [13] worked out at 94%; in assay [14], 72%; in [15], 52%; in [16] it was 17%; in assay [17], 87%; in assay [18] it was 82%. The figures for the residual activity in [19] and in assay [20] were 77% and 53%, respectively.
Take `Cc1cc2ncc(-c3ccccc3)nc2cc1C`: the residual activity in assay [1] was 96%; in assay [2], 90%; in assay [3], 102%; in assay [4], 94%; in assay [5] it was 93%; in assay [6], 110%. For the same compound, the residual activity worked out at 107% in assay [7]; 88% in assay [8]; 102% in assay [9]; 97% in assay [10]; 105% in assay [11]; 85% in [12]. Moreover, the residual activity was 94% in assay [13]; 92% in assay [14]; 84% in [15]; 89% in [16]; 93% in assay [17]; 87% in [18]. In addition, the residual activity in assay [19] amounted to 87%; in assay [20], 55%.
